Seven compounds from PubChem BioAssay (NCI) can be followed below.

This is part of a sample that, as a whole, favours compounds with a hit. Of some 83,000 tested, about 20% had one in any assay.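 48-hour exposure, single concentration, 96-well plates; percent growth endpoint where 0 means no net growth. Active: below 10.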 Unmarked numbers belong to inactive results. Activity calls are given as the source filed them.

Common to all, as to test: NCI-60 one-dose screen, 48 h (100 = growth as untreated, 0 = no growth, -100 = all killed)
Details in all cases: 10 µM unless noted

For assay [1], the system named is DU-145 prostate.
For assay [2], the system named is K-562 leukemia.
Assay [3] relates to MALME-3M melanoma.
Assay [4] concerns MDA-MB-231 breast.
The test system of assay [5] is RXF 393 renal.
For assay [6], the system named is SF-268 CNS.
Assay [7] relates to SF-295 CNS.
Assay [8] deals with SF-539 CNS.
For assay [9], the system named is UACC-257 melanoma.
Assay [10] relates to M14 melanoma.
In assay [11] the test system is HCT-15 colon.
Assay [12] relates to HT29 colon.
For assay [13], the system named is SNB-75 CNS.
Assay [14] relates to SNB-19 CNS.
Assay [15] deals with U251 CNS.
For assay [16], the system named is PC-3 prostate.
Assay [17] relates to SK-MEL-5 melanoma.
Assay [18] relates to UACC-62 melanoma.
Assay [19] concerns LOX IMVI melanoma.
For assay [20], the system named is SK-MEL-28 melanoma.

In the case of `Cc1[nH]c(C2CC(c3ccc(C(F)(F)F)c(F)c3)=NN2c2ccccc2)c(C)c1C(=O)NCC(F)(F)F` (stereo not given), the growth in assay [1] is 94.7%; in assay [2] it was 76%; in assay [3] it was 79.7%; in assay [4] it was 88.8%; in assay [5], 80.8%; in assay [6] it was 84.7%. The growth was 87.1% in [7]; 94.4% in assay [8]; 97.6% in assay [9]; 94.8% in assay [10]; 76.2% in [11]; 84.6% in assay [12]. For the same compound, the growth is 82.5% in assay [13]; 85.6% in [14]; 91% in assay [15]; 74.6% in assay [16]; 95.7% in assay [17]; 75.5% in [18]. Further, the results for the growth in assay [19] and in [20] were 88.6% and 96.9%, respectively.
As to `CCOc1cccc(/C=N/NC(=O)c2cccc(Nc3ccnc(C(F)(F)F)c3)c2)c1O`, the growth was 19.2% in assay [1]; 28.7% in assay [2]; 30.9% in assay [3]; 45% in [4]; 47.4% in assay [5]; 26.7% in assay [6]. Moreover, the growth in assay [7] is 30.3%; in assay [8], 14.8%; in assay [9], 37.3%; in assay [10], -6.87% (active); in [11], 28.8%; in assay [12] it was 53.2%. Moreover, the growth in assay [13] is 36.4%; in [14], 35.1%; in assay [15], 37%; in [16], 59.1%; in assay [17], 34.7%; in assay [18] it was 0.213% (active). The values for the growth in assay [19] and in assay [20] were 11.8% and 34.6%, respectively.
With `O=C1/C(=C2\SC(=S)N(C3CC3)C2=O)SC(=S)N1C1CC1`, the growth in [1] was 105%; in assay [2], 103%; in assay [3], 99.2%; in assay [4] it was 101%; in [5], 97.3%; in assay [6] it was 95.1%. For the same compound, the growth in assay [7] was 98.6%; in [8] it was 103%; in assay [9], 94.9%; in assay [10], 96.3%; in assay [11], 101%; in [12], 107%. Besides, the growth is 81.9% in assay [13]; 99.2% in [14]; 99.6% in assay [15]; 92% in [16]; 97.4% in [17]; 94.6% in assay [18]. Further, the growth in assay [19] is 88.8%; in assay [20], 106%.
`Cc1c2ccncc2c(C)c2c1c1cc(CO)ccc1n2C`: the growth in assay [1] is -2.14% (active); in assay [2], 6.77% (active); in assay [3], -1.68% (active); in [4], -8.51% (active); in [5], 11.9%; in assay [6], 14.4%. Also, the growth in assay [7] is 3.5% (active); in assay [8] it was 17.2%; in assay [9], -39.2% (active); in assay [10], -22.9% (active); in [11], 4.02% (active); in [12] it was -21.1% (active). For the same compound, the growth in [13] is 13.3%; in [14], 1.5% (active); in assay [15], -10.8% (active); in assay [16] it was 4.52% (active); in assay [17], 6.31% (active); in assay [18] it was -54.2% (active). For the same compound, the growth in [19] is -21% (active); in [20] it was 5.47% (active).
`CCN1C(=O)N(CC)C2C1NN=c1s/c(=C\c3cnc(C)n3C)c(=O)n12` (stereo not given): the growth was 5.42% (active) in assay [1]; 15.5% in assay [2]; 29.8% in [3]; 43.8% in assay [4]; -29.3% (active) in assay [5]; 51.9% in assay [6]. In addition, the growth in assay [7] is 9.05% (active); in assay [8] it was -20.2% (active); in assay [9], 29.7%; in assay [10], 4.96% (active); in assay [11], 27.7%; in assay [12], 0.594% (active). Also, the growth in assay [13] is -24.7% (active); in assay [14] it was 25.6%; in assay [15], 7.74% (active); in [16], 17.5%; in assay [17], 17.9%; in assay [18], 31.2%. Also, the figures for the growth in assay [19] and in assay [20] were 34.5% and 42.7%, respectively.
On to `COc1ccc(-c2nc(-c3cn(C)c4ncccc34)cs2)cc1`, for which the growth in [1] was 15.2% [100 µM]; in [2], 11% [100 µM]; in assay [3], -54.9% [100 µM] (active); in [4] it was 15.9% [100 µM]; in assay [5], -12.6% [100 µM] (active); in assay [6], 23.4% [100 µM]. For the same compound, the growth in [7] was -25.5% [100 µM] (active); in assay [8] it was -67.2% [100 µM] (active); in assay [9] it was 17.5% [100 µM]; in assay [10] it was -69.6% [100 µM] (active); in [11], -1.17% [100 µM] (active); in [12], -63.2% [100 µM] (active). For the same compound, the growth in assay [13] was -3.6% [100 µM] (active); in assay [14], 23.2% [100 µM]; in [15], 3.9% [100 µM] (active); in assay [16], -28.2% [100 µM] (active); in assay [17], -83.4% [100 µM] (active); in assay [18], -20.1% [100 µM] (active). Besides, the growth was -47.1% [100 µM] (active) in [19] and 37.9% [100 µM] in assay [20].
For the compound `CCCn1nc(C(=O)N(C)Cc2ccccc2)c2c1CCC(N1CCc3ccccc31)C2` (stereo not given), the growth in assay [1] was 109%; in assay [2], 86.7%; in assay [3] it was 112%; in assay [4], 108%; in [5], 90.3%; in assay [6] it was 96.4%. The growth was 92.1% in assay [7]; 104% in assay [8]; 109% in [9]; 99% in [10]; 96.3% in assay [11]; 102% in [12]. In addition, the growth in [13] is 100%; in [14], 90.2%; in assay [15], 96.9%; in assay [16] it was 77.2%; in [17], 99.7%; in [18], 85.2%. The growth was 100% in assay [19] and 106% in assay [20].
